Compound activity (PubChem)
This is a sample that favours compounds with a hit; in the whole collection about 1.1% have one here.
IP6K1 inhibitor = Primary qHTS assay for small molecule inhibitors of Inositol hexaphosphate kinase 1 (IP6K1) | IP6K1 kinase, ADP-Glo luminescence, 2 h; stronger effect = lower value | AID 1645851, 2021 | activity change, % (series mostly up to about 58 µM) | Inositol hexakisphosphate kinase 1 (Homo sapiens), Q92551 | 140,000 tested, 0.81% active; in the data active = activity change below about -25%
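ADP-Glo luminescence measures ADP made by human IP6K1 during a 2 h RT reaction with ATP/IP6 (mix at 1.3 mM/130 uM); top library doses 57.5 and 19.1 uM final.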
GPT2 inhibitor = Primary qHTS assay for inhibitors of Glutamate pyruvate transaminase 2 (GPT2) | Alanine aminotransferase 2 (Homo sapiens), Q8TD30 | Recombinant GPT2, coupled pyruvate oxidase/HRP Amplex Red fluorescence | Potency, µM (doses to about 57.7 µM), usual class: inhibitors | 100,000 tested, 0.25% active; note: nearly all actives have a fitted effect of over 60% in size
Target sequence (Q8TD30 whole entry, looked up): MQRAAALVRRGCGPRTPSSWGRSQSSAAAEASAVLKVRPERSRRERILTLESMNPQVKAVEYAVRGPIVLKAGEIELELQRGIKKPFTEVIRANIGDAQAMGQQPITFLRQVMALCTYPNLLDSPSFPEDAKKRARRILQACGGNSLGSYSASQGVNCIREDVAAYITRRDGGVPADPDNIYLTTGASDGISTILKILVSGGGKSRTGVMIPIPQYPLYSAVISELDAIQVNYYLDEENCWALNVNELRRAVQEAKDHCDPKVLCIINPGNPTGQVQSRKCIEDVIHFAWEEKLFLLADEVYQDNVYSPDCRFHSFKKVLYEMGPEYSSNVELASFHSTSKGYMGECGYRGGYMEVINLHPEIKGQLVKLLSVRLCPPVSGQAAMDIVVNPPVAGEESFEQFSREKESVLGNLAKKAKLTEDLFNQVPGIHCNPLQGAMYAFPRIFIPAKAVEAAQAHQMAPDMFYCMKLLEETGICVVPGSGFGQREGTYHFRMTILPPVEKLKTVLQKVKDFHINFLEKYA
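Recombinant GPT2 (10ng/uL) with 250uM a-KG and 2mM L-alanine, 30 min at room temperature, in HEPES pH 7.5 buffer. Pyruvate detected by pyruvate oxidase/HRP/Amplex Red fluorescence after 30 min in the dark; AOA (50uM) as positive control.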
HEK293 viab = GF-AFC viability counterscreen for inhibitors of alpha-synuclein gene (SNCA) expression; HEK-293-SNCA-luc viability, GF-AFC fluorescence, 24 h; Potency, µM (doses to about 57.1 µM), most hits filed as cytotoxic; 150,000 tested, 0.12% active; note: nearly all actives have a fitted effect of over 30% in size
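HEK-293-SNCA-luc cells (1500/well) plated 24 h, then exposed 24 h to a dilution series; GF-AFC added 30 min at 37C, fluorescence 405/540 nm; normalised to medium-only and DMSO wells, Hill fit.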
SNCA expr inh = Primary qHTS assay for inhibitors of alpha-synuclein gene (SNCA) expression | HEK-293 SNCA-luciferase knock-in, luminescence, 24 h | Potency, µM (highest dose often 57.2 µM), most hits filed as inhibitors | 140,000 tested, 0.17% active | AID 1671194, 2021; note: nearly all actives have a fitted effect of over 45% in size
A number is an active result; . = inactive; ? = inconclusive; / = not tested or not shown; ! = a repeat was not active; [ ] = remark or other dose. Unless noted, calls come from the whole dose curve; as a rule, active = well fitted curve in the direction sought with a large enough effect; inconclusive = small, poorly fitted or top-dose-only effect, or another doubt; inactive = no such curve, though single readings can be large; an effect the other way counts as inactive or inconclusive.

SMILES | IP6K1 inhibitor | GPT2 inhibitor | HEK293 viab | SNCA expr inh
Oc1ccc(C(O)CNCCCCCCNCC(O)c2ccc(O)c(O)c2)cc1O (stereo unspecified) | . | . | . | .
Cc1[nH]nc2ccc(-c3cncc(OC[C@@H](N)Cc4ccccc4)c3)cc12 | . | . | 9.47µM! | 0.171µM
Oc1ccc(C=Cc2cc(O)cc(O)c2)cc1 | / | . | . | 12.1µM
CC(C)n1nc(C#Cc2ccccc2)c2c(N)ncnc21 | . | ? | . | /
CC(C)c1nc2c(c(-c3ccc(O)cc3)n1)CCN(C(=O)c1ccccc1F)CC2 | . | . | . | .
CC1OC2OC3C(OCC(O)C3O)OC(=O)C34CCC(C)(C)CC3C3=CCC5C6(C)CC(O)C(OC7OC(CO)C(O)C(O)C7OC7OCC(OC(=O)CC(C)(O)CC(=O)OC1C(OC1OCC(O)C(O)C1O)C2O)C(O)C7O)C(C)(CO)C6CCC5(C)C3(C)CC4O (stereo unspecified) | . | . | 5.19µM | /
O=C(NC1CCCC1)N1CCc2nc(C3CC3)nc(-c3ccc(Cl)cc3)c2C1 | . | . | . | .
O=c1c(-c2ccc(O)cc2)coc2cc(O)cc(O)c12 | . | . | . | 2.82µM!
CC(=O)Nc1ccc(NC(=O)c2cc3c(n2C)CCN(Cc2ccccc2)C3)cc1 | . | . | . | .
Cc1ccc(Nc2ccnc(N3CCC(NC(=O)c4ccc(C(F)(F)F)cc4)CC3)n2)cc1 | . | . | ? | 25µM
O=C(c1ccc2nnc(-c3cncc(Cl)c3)n2c1)N1CCOCC1 | . | . | . | .
O=[S+]([O-])(NC1CCN(c2ccc3nnc(C4CC4)n3n2)CC1)c1ccccc1 | . | / | / | /
C=CC(=O)Nc1cccc(Nc2nc(Nc3ccc(OCCOC)cc3)ncc2F)c1 | . | . | 9.47µM | /
COc1cc2c(cc1OC)C(COc1ccc3c(C)cc(=O)oc3c1)N(C(=O)CC(C)C)CC2 (stereo unspecified) | . | / | . | .
COc1ccc(C(=O)Nc2ncc(-c3ccc(C(=O)O)cc3)s2)cc1 | . | . | . | /
CCCNC(=O)NC[C@@H]1C=C(C)[C@H](Cc2nc3ccc(OC)cc3[nH]2)C[C@H]1C(C)C | . | . | 28µM | ?
Cc1ccc(NC(=O)c2nc3sccn3c2-c2cccc(C(F)(F)F)c2)cc1 | . | . | . | .
COc1cc(O)ccc1-c1nc2ccc(Br)cn2c1Nc1ccccc1C | . | / | 14.1µM | ?
CS[C@H]1SC[C@@H]2C(=O)N(C)[C@H](C(C)C)C(=O)OC[C@H](NC(=O)c3cnc4ccccc4n3)C(=O)N[C@H](C)C(=O)N(C)[C@@H]1C(=O)N(C)[C@H](C(C)C)C(=O)OC[C@H](NC(=O)c1cnc3ccccc3n1)C(=O)N[C@H](C)C(=O)N2C | / | . | 0.019µM | 0.0061µM
O=[N+]([O-])c1ccc2c(c1)S(=O)(=O)C=C2 | / | . | ? | 5µM
CN(C)c1cccc(-c2c3c(=O)n(-c4ccccc4Cl)[nH]c3cc(=O)n2C)c1 | . | 15µM! | ? | .
O=C(c1ccc(C(F)(F)F)cc1)N1CCc2nc(C3CC3)nc(-c3ccc(O)cc3)c2C1 | . | . | . | .
O=C(c1ccncc1)N1CCc2nc3cc(-c4ccccc4Cl)[nH]n3c(=O)c2C1 | . | . | . | 7.9µM
Oc1cc(O)cc(C=Cc2ccc(O)c(O)c2)c1 | / | 4.32µM | . | .
CCN1CCN(C(=O)c2cc(-c3ccccc3F)nc3c2cnn3C)CC1 | . | / | / | /
SMILES | IP6K1 inhibitor | GPT2 inhibitor | HEK293 viab | SNCA expr inh
COc1cc(-n2cnc3cc(-c4ccc(Cl)cc4)sc3c2=O)ccc1OCCN1CCCC1 | . | . | 12µM | /
O=C(c1ccc(F)cc1)N1CCC(C(=O)N2CCC(c3nc4ccncc4[nH]3)C2)CC1 (stereo unspecified) | . | . | . | .
COc1ccc(CCNC(=O)CS(=O)Cc2nc(-c3ccc(C)cc3)oc2C)cc1OC (stereo unspecified) | . | / | . | .
CN1CCc2c(sc3c2C(=O)NC(c2ccc(OC(=O)c4ccc(C(C)(C)C)cc4)cc2)N3)C1 (stereo unspecified) | . | / | ? | 1µM
Cc1ccc(NC(=O)N2CCc3c(C(=O)NC(C)c4cccnc4)cccc32)cc1 (stereo unspecified) | . | . | . | 4µM
O=S(=O)(NCCc1csc2nc(-c3ccc(F)cc3)nn12)c1ccc(Br)cc1 | . | / | . | .
COc1cccc(-c2cn3cc(C(=O)N4CCOCC4)nc3s2)c1 | . | . | ? | 13µM
COc1cc([N+](=O)[O-])ccc1NC(=O)c1nc2ccccc2n(C)c1=O | . | / | . | .
COc1cc(SC)ccc1C(=O)Nc1ccc(S(=O)(=O)Nc2nccc(C)n2)cc1 | . | / | . | .
CC(C)C(=O)Nc1ncc(-c2cc(C(F)F)nn2-c2c(Cl)cccc2Cl)s1 | . | 10µM! | ? | .
Cc1ccc(Nc2ccnc(N3CCC(NC(=O)c4ccc(C)cc4)CC3)n2)cc1 | . | . | . | .
O=C(NC1CCCCCC1)c1cc(-c2ccc(Cl)cc2Cl)c2nncn2n1 | . | . | .[12.5 µM] | .
COc1cccc(-c2cccc(C(=O)N3CCN([S+](=O)([O-])c4cccc(C(F)(F)F)c4)CC3)c2)c1 | . | . | .[12.5 µM] | .
COc1ccc(NC(=O)N2CCc3c(C(=O)NC(C)C)cccc32)cc1 | . | . | . | 3.5µM
N#CC1CCN(C(=O)C2CCN(c3nccc(Nc4ccccc4Cl)n3)CC2)CC1 | . | . | . | .
COc1ccc(NC(=O)c2nc3sccn3c2-c2cccc(C(F)(F)F)c2)cc1 | . | ? | 22µM | .
COc1cc(C)c(Sc2cnc(NC(=O)c3ccc(CNC(C)C(C)C)cc3)s2)cc1C(=O)N1CCN(C(C)=O)CC1 (stereo unspecified) | . | . | 27.1µM! | ?
COc1ccc(-c2ccc(C(=O)NCc3ccccc3F)c(Cl)c2)nn1 | . | / | / | /
CC1=C[C@@H](CNC(=O)NC2CCCCC2)[C@H](C(C)C)C[C@H]1Cc1nc2c(C)cccc2[nH]1 | . | . | . | .
COc1ccc(C(=O)N2CCC3(C2)C(=O)N(Cc2ccccc2)c2ccccc23)cc1 (stereo unspecified) | . | . | 11µM | ?
COc1ccc(F)cc1-c1cccc(C(=O)NCC(=O)NCCC2CCCCC2)c1 | . | / | / | /
Cc1ccc2c(CN3CCN(Cc4ccccc4Cl)CC3)cc(=O)oc2c1 | . | / | . | .
COc1ccc(-c2nn(-c3cc(C)ccc3C)c(OC(C)=O)c2-c2ccc(NC(C)=O)cc2)c(OC)c1 | . | 2.82µM | . | .
O=C(Nc1cn[nH]c1-c1nc2ccc(CN3CCOCC3)cc2[nH]1)NC1CC1 | . | . | ? | 24µM
Cc1cccc(CNC(=O)c2ccc(Cn3c(SCc4ccccc4)nc4cccnc43)cc2)c1 | . | / | ? | .
CC(C)CN(CCCNC(=O)CN1C(=O)COc2ccc(S(=O)(=O)N3CCCCCC3)cc21)CC(C)C | . | / | . | 28µM
CC(=O)c1cccc(S(=O)(=O)NCCc2csc3nc(-c4ccc(F)cc4)nn23)c1 | . | / | 31.6µM | .
COc1ccc(NC(=O)Cn2c(=O)n(-c3ccc(C)c(C)c3)c(=O)c3c4c(sc32)CCCCC4)cc1Cl | -33 | / | ? | .
